In all, about 340,000 compounds went through this assay and about 6,400 (1.9%) were called active. Where a call stands in place of a potency, no number is given. About 4% were inconclusive and are not listed. Calls follow the shape of the dose curve; as a rule, active = well fitted falling curve with a large enough effect; inconclusive = small, poorly fitted or top-dose-only effect; inactive = no such curve, though single readings can be large or run the other way. For the sample, actives were picked, then their nearest neighbours and some compounds at random.
Potency is read from the fitted curve at half-maximal effect.

In this experiment the target is ATP-dependent Clp protease proteolytic subunit (Bacillus subtilis (strain 168)) (UniProt P80244). Nature of the experiment: qHTS Assay for Activators of ClpP. Also: the source files actives as falling curves though it sought activators and does not explain the sign; nearly all actives have a fitted effect of over 65% in size. The note with it: purified B. subtilis ClpP, FRET peptide cleavage, 20 min; series mostly up to 57.5 µM. Put shortly:
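FRET quenching reversal measured ClpP activation: 10 microg/mL B. subtilis ClpP at pH 8 with the FRET-FV decapeptide, read at 430 nm after 320 nm excitation. The 20-min minus 0-min signal was scaled between DMSO/no-enzyme wells and ADEP (5.8 microM final).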
In general terms: Quantitative high-throughput screening tests each substance at several concentrations.
As to `CCOC(=O)[C@]12CCCC=C1N(CCC1=CCCCC1)C(=O)[C@H](CC(=O)N1CCOCC1)C2`, the Potency result is “inactive”.

Regarding `Cc1nc(-c2ccccc2)sc1-c1nc(-c2ccccc2)ncc1S(=O)(=O)c1ccccc1`, the Potency is 31.6 µM (active).

Take `Cc1nn(-c2ncc(C(F)(F)F)cc2Cl)c(=O)n1-c1ccccc1`: the Potency result was “inactive”.

As for `CCOC(=O)N1CCN(C(=O)C(=O)Nc2sc3c(c2C#N)CC(C)(C)OC3)CC1`, the Potency entry is “inactive”.

As for `Cc1cc2c(cc1C)N1C(=O)c3cc4ccccc4cc3NC(=O)C1C(=O)N2` (stereo not drawn), the Potency entry was “inactive”.

As for `O=C(Nc1ccccc1)c1ccccc1OCc1ccccc1`, the Potency result is “inactive”.

`CCN1CCN(C(=O)c2cc3cc4ccc(OC)cc4nc3s2)CC1`: the Potency was 25.1 µM (active).

Consider `CCOC(=O)CSc1nnc(CNC(=O)c2cccs2)n1-c1ccccc1`, for which the Potency was 10 µM (active).

As for `COc1ccc2c(c1)C(=O)Nc1cc(Cl)ccc1N2`, the Potency is 28.2 µM (active).

Turning to `CC(C)N=C1CCCC1C(=S)SSC(=S)C1CCCC1=NC(C)C` (stereo not drawn), the Potency entry was “inactive”.

Turning to `FC(F)(F)COc1nc(N2CCCCC2)nc(N2CCNCC2)n1`, the Potency result is “inactive”.

Regarding `COc1ccc2oc(=O)c(C(=O)N3CCN(c4ccccc4F)CC3)cc2c1`, the Potency entry was “inactive”.

For the molecule `CCOC(=O)[C@]12CCCC=C1N(Cc1cccc3ccccc13)C(=O)[C@H](CC(=O)NCC13CC4CC(CC(C4)C1)C3)C2`, the Potency result was “inactive”.

For `O=C(COC(=O)/C=C/c1ccc(Cl)cc1)NC1CCS(=O)(=O)C1` (stereo not drawn), the Potency result is “inactive”.

`O=C(CSC1=Nc2ccccc2C2=NC(c3ccccc3)C(=O)N12)NCC1CCCO1` (stereo not drawn): the Potency was 17.8 µM (active).

As to `CCCCC[C@H](C)N1C[C@@H](COCc2ccccc2)Oc2cc(N3CC[C@@H](N(C)C)C3)ccc2S1(=O)=O`, the Potency result is “inactive”.

As to `O=[N+]([O-])c1cc(S(=O)(=O)N2CCCC2)ccc1NN=C1CCCC1`, the Potency result is “inactive”.

In the case of `Cc1cc(C)c(C2C3=C(Nc4c2c(C)nn4-c2ccccn2)c2ccccc2C3=O)c(C)c1` (stereo not drawn), the Potency entry is “inactive”.

As to `O=C(CCN1C(=O)c2ccccc2C1=O)NCCN1CCOCC1`, the Potency result is “inactive”.

Consider `CCOc1cccc2cc(C(=O)OCC(=O)Nc3c(C)cccc3CC)c(=O)oc12`, for which the Potency entry is “inactive”.

Take `CS(=O)(=O)c1ccc(-c2nnc(NC(=O)c3ccc4c(c3)OCCO4)o2)cc1`: the Potency result was “inactive”.

Regarding `CN(O)C(=S)c1ccccc1`, the Potency is 11.2 µM (active).

Turning to `O=[N+]([O-])c1ccc(/C=C/c2ccc3cccnc3c2)cc1`, the Potency result is “inactive”.

In the case of `CC1(C)CC(=O)c2cc(C(=O)NCc3ccccc3)c(=O)[nH]c2C1`, the Potency entry is “inactive”.

Consider `COc1ccc(-c2nc(=N)sn2-c2ccccc2)cc1`, for which the Potency entry was “inactive”.

With `CC(=O)NC(c1ccccc1)c1nc(-c2cccc(C(C)C)c2)cs1` (stereo not drawn), the Potency entry was “inactive”.

Regarding `NC1=CC(=O)C(=O)c2cccnc21`, the Potency entry is “inactive”.

`OCCNc1ncnc2oc(-c3ccco3)c(-c3ccco3)c12`: the Potency result was “inactive”.

As for `Nc1nc(N)c(N=O)c(N)n1`, the Potency entry is “inactive”.

For `COc1cc(/C=N/NC(=O)CNC(=O)c2ccncc2)ccc1OC(C)=O`, the Potency result was “inactive”.

`Cc1c(NC(=O)C(C)(C)C)cccc1-c1nc2ccccc2s1`: the Potency result was “inactive”.

With `CC(=O)C1=C(O)C(=O)N(c2ccc(Br)cc2)C1c1ccc([N+](=O)[O-])cc1` (stereo not drawn), the Potency entry was “inactive”.

On to `C[C@@H]1CN([C@@H](C)CO)C(=O)CCCn2nncc2CO[C@H]1CN(C)C(=O)Nc1ccc(C(F)(F)F)cc1`, for which the Potency result was “inactive”.

Consider `O=C1c2cccc(OCC(=O)N3N=C(c4cccs4)CC3c3ccc(F)cc3)c2CCN1Cc1ccccc1` (stereo not drawn), for which the Potency is 15.8 µM (active).

Consider `Cn1c(=O)c2cc(NC(=O)NCCc3cccs3)ccc2n1Cc1cccc(C(F)(F)F)c1`, for which the Potency result was “inactive”.

With `CCCCCCCCN1C(=O)[C@H](CC(=O)NCC23CC4CC(CC(C4)C2)C3)C[C@@]2(C(=O)OC)CCCCC=C12`, the Potency result is “inactive”.

With `FC(F)(F)c1cc(-c2ccco2)nc(NCc2ccc(Cl)cc2)n1`, the Potency was 28.2 µM (active).

For `O=C(O)CCC(=O)N(Cc1ccccc1)Cc1ccccc1`, the Potency entry is “inactive”.

On to `CCOc1ccc2[nH]c(=S)sc2c1`, for which the Potency entry was “inactive”.

With `CN1CCCN(S(=O)(=O)c2ccc3c(c2)OCCO3)CC1`, the Potency result was “inactive”.

Consider `O=C(COC(=O)c1ccccc1)c1ccc2c(c1)OCCO2`, for which the Potency result is “inactive”.

Consider `O=C(COC(=O)CCCN1C(=O)c2cccc3cccc(c23)C1=O)NC1CCS(=O)(=O)C1` (stereo not drawn), for which the Potency was 31.6 µM (active).

For the molecule `CCOC(=O)C1(C(F)(F)F)N=C(N(C)C)OC(N(C)C)=N1`, the Potency is 15.8 µM (active).

Turning to `CC(=O)C1=CCC(c2ccccc2)N(S(=O)(=O)c2ccc(C)cc2)C1` (stereo not drawn), the Potency entry is “inactive”.

For `COCCNc1nc(-c2ccccc2)nc2c1oc1ccccc12`, the Potency result was “inactive”.

For `CCOc1n[nH]c(-c2ccccc2)n1`, the Potency result is “inactive”.

`O=C(NNc1nc(N2CCCC2)nc(N2CCCC2)n1)c1ccccc1`: the Potency entry is “inactive”.

As for `COc1cccc(C(=O)OCc2cc(=O)oc3c(C)c(C)ccc23)c1OC`, the Potency entry is “inactive”.

Turning to `CCC(c1nc2ccccc2[nH]1)n1c(=O)c(-c2cccs2)nc2ccccc21` (stereo not drawn), the Potency result is “inactive”.

Take `Cc1cccc(CN2CCN(C3CN(Cc4cn(Cc5ccccc5F)nn4)S(=O)(=O)C3)CC2)c1` (stereo not drawn): the Potency result was “inactive”.

`NNC(=O)C1CCCn2c1nc1sc3c(c1c2=O)CCCC3` (stereo not drawn): the Potency result was “inactive”.

Take `Cc1ccc2oc(=O)ccc2c1`: the Potency result is “inactive”.

For `CC(C)C(=O)Nc1ccc2c(c1)oc1ccccc12`, the Potency entry is “inactive”.

`CCCCn1c(N)c(N(CCC(C)C)C(=O)c2ccc([N+](=O)[O-])o2)c(=O)[nH]c1=O`: the Potency is 3.16 µM (active).

Regarding `Cc1ccc(-c2nc(=N)sn2Cc2ccccc2)cc1`, the Potency result was “inactive”.

Take `CC(=O)Nc1cccc(-c2cc3nc(NCc4cccnc4)n(C)c(=O)c3s2)c1`: the Potency result was “inactive”.

As for `CCc1cc(C(=O)N(CC)CC(=O)Nc2c(F)cccc2F)sc1C`, the Potency entry was “inactive”.

On to `Cc1ccccc1S(=O)(=O)N1[C@@H](c2cccc(Cl)c2)C(C(=O)OC(C)(C)C)=CC[C@H]1c1ccc(Cl)cc1`, for which the Potency entry was “inactive”.

As for `CC(=O)N1Cc2cc(C(=O)NCc3cccc(F)c3)nc(-c3cccc(C4=CCCC4)c3)c2[C@H]1CCO`, the Potency result was “inactive”.

As for `CN(/N=C/c1ccccc1)C(=S)c1ccccc1`, the Potency result was “inactive”.

Regarding `Cc1nc2c(C(=O)NCc3ccc4c(c3)OCO4)c[nH]n2c(=O)c1Cc1ccccc1F`, the Potency is 31.6 µM (active).

In the case of `CN(N=O)c1ccc(C=C2c3ccccc3-c3ccccc32)cc1`, the Potency entry was “inactive”.

Consider `COc1ccc(/C=N/NC(=O)CNC(=O)c2ccc(S(=O)(=O)N3CCCC3)cc2)c(OC)c1`, for which the Potency result was “inactive”.
